About 83,000 compounds went through this panel and 20% of them were active in at least one assay; those are over-represented in the sample as a whole.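 How to read the values: 0–100, growth inhibition (40 = 60% inhibited); 0, no net growth; -100 to 0, cell death (-40 = 40% of starting cells died; -100 = all dead).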 The source made the active and inactive calls. How the source made its calls: active means growth percent below 10; inactive means the rest.

For the assay, the system named is HL-60(TB) leukemia. The assay can be described thus: NCI-60 one-dose screen, 48 h (100 = growth as untreated, 0 = no growth, -100 = all killed). The conditions noted are these: 10 µM unless noted.
On to `Cc1cc(CC(C)CC(C)(C)C)n(O)c(=O)c1` (configuration not stated) (tested in a mixture with another compound), for which the growth was -27.7% (active).
The value for `CC/C(Cc1ccccc1)=C(/c1ccc(O)cc1)c1ccc(OCCN2CCCC2)cc1` was -56.9% (active); that for `COc1cc(/C=C/c2cc(/C=C/c3ccc(O)c(OC)c3)n(-c3ccccc3)n2)ccc1O` was -42.2% (active).
On to `COC(=O)CCc1n(Cc2ccc3ccccc3c2)c2ccccc2[n+]1Cc1ccc2ccccc2c1`, for which the growth was -49.1% (active).
Then `O=C(Nc1cccc(C(F)(F)F)c1)Nc1ccc(OCc2nnc(-c3ccc(Cl)cc3)o2)c(F)c1`, with 92.5% (inactive).
The value for `COc1cccc(C(=O)NCCCNc2cc(-c3cn(-c4ccccc4)nc3-c3cccc(OC)c3)ccn2)c1` was 22.7% (inactive).
The value for `CC(=O)Nc1nc(C)c(C(=O)N/N=C/N2CCOCC2)s1` was 188% (inactive); that for `COc1ccc(-c2cn(Cc3cc4ccccc4s3)nn2)cc1OCCN1CCCCC1` was 77% (inactive); that for `O=c1cc2oc3cc(O)c(O)cc3c(-c3ccccc3O)c-2cc1O` was 103% (inactive).
Regarding `Cn1cc(-c2csc(-c3cccc(F)c3)n2)c2cccnc21`, the growth was 2.72% [100 µM] (active).
The value for `CNc1ccc(NC)c2c1C(=O)c1ccccc1C2=O` was 87.3% (inactive); that for `O=C(Nc1ccc(OS(=O)(=O)c2ccc(F)cc2)cc1)c1ccc(Cl)cc1` was 90.9% (inactive).
`NC(=O)c1c(NC(=O)c2cccs2)sc2c1CCC(=O)C2`: the growth was 2.73% (active).
Then `CNC(=O)c1c(I)c(NC(C)=O)c(I)c(C(=O)O)c1I`, with 122% (inactive); and `CS(=O)(=O)c1nccc(-c2c(-c3cccc(OCc4ccc(F)cc4)c3)nc3sccn23)n1`, with 43.7% (inactive); and `CC1Cc2ccccc2O1` (configuration not stated), with 102% (inactive).
In the case of `CC(=O)/C(N=Nc1ccc(S(=O)(=O)c2ccc(N=N/C(C(C)=O)=C(/C)O)cc2)cc1)=C(\C)O`, the growth is 88.5% (inactive).
For `CN(C)c1ccc(/C=c2\s/c(=C\C(=O)C(C)(C)C)[nH]c2=O)cc1`, the growth is 119% (inactive).
As to `O=C(Nc1cccc([N+](=O)[O-])c1)c1cccc(C(=O)Nc2cccc([N+](=O)[O-])c2)c1`, the growth was 81% (inactive).
The value for `O=C(/C=C/c1ccc(Cl)cc1)/C=C/c1cc2ccccc2[nH]c1=O` was 55.6% (inactive).
With `C#C[C@@]1(O)[C@@H](CO)O[C@@H](n2ccc3c(N)ncnc32)[C@@H]1O`, the growth is -25.5% (active).
The value for `COCCc1n(Cc2ccc3ccccc3c2)c2ccccc2[n+]1Cc1ccc2ccccc2c1` was -62.4% (active); that for `O=C(CC1Sc2ccccc2NC1=O)NNc1cccc(Cl)c1Cl` (configuration not stated) was 9.18% (active).
Then `O=C(CNC(=O)OCc1ccccc1)NCC(=O)Oc1ccc([N+](=O)[O-])cc1`, with 141% (inactive).
Then `CCOC(=O)CNC1=C(Cl)C(=O)N(Cc2ccc(Cl)cc2)C1=O`, with 105% (inactive); and `Cn1ccnc1C(=O)/C=C/c1ccc(CC(=O)Nc2ccccc2)cc1`, with -27.2% (active).
Turning to `O=S(=O)(NCCNc1nccc(-c2c(-c3ccc(F)cc3)nc3sccn23)n1)c1ccc(F)cc1`, the growth was 117% (inactive).
The value for `O=C(Oc1ccc[nH]c1=O)c1cccc(Cl)c1` was 87.6% (inactive); that for `O=c1[nH]nnc2c1ncn2C1OC(CO)C(O)C1O` (configuration not stated) was 25.2% (inactive); that for `OC(c1cc2cc(Br)ccc2c2cc(Br)ccc12)C1CCCCN1` (configuration not stated) was -61.8% (active).
As to `Nc1cc2nc3ccccc3oc-2cc1=O`, the growth is 16.2% (inactive).
Regarding `CC1(C)NCCC[C@]2(C)[C@H]3C=CC4=C5C[C@](C)(CO)CC[C@]5(C)CC[C@@]4(C)[C@]3(C)CC[C@@H]12`, the growth is -52.8% [100 µM] (active).
Then `Nc1c(C(=O)Nc2ccccn2)sc2nc3c(cc12)CCCC3`, with 5.35% (active).
Then `CCCCO[C@@H]1C=C2[C@H]3CC(C)(C)C(=O)C[C@]3(C(=O)O[C@@H]3O[C@H](CO[C@@H]4O[C@H](CO)[C@@H](OC5OC(C)C(O)C(O)C5O)[C@H](O)[C@H]4O)[C@@H](O)[C@H](O)[C@H]3O)CC[C@@]2(C)[C@]2(C)CC[C@H]3C(C)(C)C(=O)CC[C@]3(C)[C@@H]12` (some centres not stated), with 49.2% (inactive); and `COc1ccc(OC)c(/C=C/C(=O)c2c(C)nc3ccccc3c2/C=C/c2ccccc2)c1`, with 47% (inactive).
As for `O=C1/C(=C/c2ccc([N+](=O)[O-])cc2)COc2ccc(O)cc21`, the growth was 50.9% (inactive).
The value for `COc1cc(Oc2cc(-c3cccnc3)ccc2NC(=O)Nc2ccc(F)cc2F)cc(OC)c1OC` was 91.3% (inactive).

The values are drawn from PubChem BioAssay (NCI).
